# Assay results as given in PubChem BioAssay AID588342 (National Center for Advancing Translational Sciences (NCATS), 2011).
# The whole screen tested about 360,000 compounds, of which about 25,000 (6.9%) were called active. Not shown: some 9% with an inconclusive outcome. Many of the other results were omitted from the sample, so actives are more common in it than they were. Unmarked numbers belong to inactive results. Calls come from the whole dose curve; as a rule, active = well fitted inhibition curve with a large enough effect; inconclusive = small, poorly fitted or top-dose-only effect; inactive = flat fitted curve, though single readings scatter.
# Biological target: Luciferin 4-monooxygenase (Photinus pyralis) (UniProt P08659)
# Sequence (P08659 whole entry, looked up): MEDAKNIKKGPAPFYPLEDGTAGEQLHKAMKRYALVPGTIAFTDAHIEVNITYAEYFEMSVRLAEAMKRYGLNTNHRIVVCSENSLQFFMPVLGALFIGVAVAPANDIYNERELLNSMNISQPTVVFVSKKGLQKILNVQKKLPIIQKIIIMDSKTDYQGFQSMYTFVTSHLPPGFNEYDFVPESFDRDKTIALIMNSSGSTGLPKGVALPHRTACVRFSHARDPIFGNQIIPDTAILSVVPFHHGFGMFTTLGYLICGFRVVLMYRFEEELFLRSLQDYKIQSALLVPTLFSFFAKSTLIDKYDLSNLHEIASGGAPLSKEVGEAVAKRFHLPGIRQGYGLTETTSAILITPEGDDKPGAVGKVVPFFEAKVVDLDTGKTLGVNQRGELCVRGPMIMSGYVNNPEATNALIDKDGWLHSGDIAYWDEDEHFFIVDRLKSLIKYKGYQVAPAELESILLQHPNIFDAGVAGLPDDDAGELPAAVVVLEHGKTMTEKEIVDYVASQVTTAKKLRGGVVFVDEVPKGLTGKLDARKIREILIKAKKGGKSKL
# Test: qHTS profiling assay for firefly luciferase inhibitor/activator using purifed enzyme and Km concentrations of substrates (counterscreen for miR-21 project); note: nearly all actives have a fitted effect of over 55% in size;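 for activity change, negative = inhibition: plate controls were vehicle for no effect and reference inhibitor for full effect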
# Conditions: purified FLuc, luminescence inhibition; series mostly up to 57.5 µM; activity change, negative = inhibition: at the top concentration
# Outline: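 Purified P. pyralis luciferase (10nM final) with 10uM D-luciferin and 10uM ATP (Km levels) in 50mM Tris acetate pH 7.5, 10mM Mg acetate, 0.01% Tween-20, 0.05% BSA; qHTS 6-point titration, ~60 µM downward; luminescence read.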
# Potency is the fitted concentration of half-maximal effect.
SMILES,"activity change, negative = inhibition [%]",Potency
COc1ccccc1N1CCN(C(=O)c2c(-c3c(Cl)cccc3Cl)noc2C)CC1,4,–
CCOc1ccc(CCNC(=O)c2ccc3c(c2)sc2nc(-c4ccc(F)cc4)cn23)cc1OCC,-8.52,–
O=C(Nc1ccc2c(c1)OCCO2)c1cnccn1,–,12 µM (active)
Cc1ccc(S(=O)(=O)c2cn(Cc3ccccc3)c3cc(N4CCCC4)c(F)cc3c2=O)c(C)c1,-2.49,–
COc1ccccc1CNC(=O)C1CCN(C(=O)[C@@H]2Cc3ccccc3CN2)CC1,-0.16,–
CCOc1ccc(CCNC(=O)Cn2nc(CC)n3c(cc4sc(CC)cc43)c2=O)cc1OCC,-5.54,–
CSc1ccc(CCNC(=O)c2cc(C)nc3c2c(C)nn3-c2cccc(F)c2)cc1,-1.61,–
FC(F)(F)c1ccnc(Oc2ccc(C3=NCCS3)cc2)c1,–,3.38 µM (active)
O=C(Nc1c(-c2ccc(F)cc2)nc2ccccn12)c1cccc(F)c1,-11.9,–
Cc1ccc(-c2noc(-c3ccccc3C(=O)NCC3CCCO3)n2)cc1 (centres undefined),–,4.78 µM (active)
O=C(Nc1ccc(F)cc1)c1cc2c(s1)CCCC2,–,1.9 µM (active)
CCn1c(C)c(C)c2cc(C(=O)NCCc3cc(OC)ccc3OC)ccc21,-18.4,–
COc1ccccc1N1CCN(C(=O)CSc2nnc(-c3ccoc3C)o2)CC1,-1.48,–
CS/C(=C\C(=O)c1ccco1)Nc1ccccc1Cl,–,3.79 µM (active)
CC(=N\NC(=O)c1cc(Br)ccc1O)/C(=N/O)C(=O)Nc1ccccc1,–,15.1 µM (active)
CCOC(=O)c1sc(NC(=O)c2cc(S(=O)(=O)N3CCOCC3)ccc2C)nc1C,-0.843,–
COc1ccc([C@H]2CC(=O)C=C(c3ccc(OC(F)(F)F)cc3)C2)cc1OC,-0.992,–
COc1ccc(CCCc2nnc(SCc3nc4ccccc4c(=O)[nH]3)n2C)cc1,2.77,–
O=C1CCN(C(=S)NCCc2ccccc2)CC1,0.463,–
Cc1cccc(C)c1NC(=O)CNC(=O)c1ccc2c(c1)OCCO2,-2.86,–
Cc1cc(C)c2oc(-c3cccc(NC(=O)c4cccc(F)c4)c3C)nc2c1,–,0.849 µM (active)
CN(C(=O)CSc1nc(C2CC2)nc2ccccc12)c1nc(-c2ccccc2)cs1,1.2,–
COc1cccc2cc(C(=O)N3CCN(C(=O)c4ccccc4)CC3)c(=O)oc12,1.94,–

SMILES,"activity change, negative = inhibition [%]",Potency
CN(C)c1nc(-c2cccnc2)nc(-c2ccc(Cl)cc2)c1C#N,0.952,–
C=CCNC(=S)N1CCN(CCN=Cc2c(C)[nH]n(-c3ccc([N+](=O)[O-])cc3)c2=O)CC1,-6.74,–
CN(C)c1ccnc2sc3c(=O)n(Cc4ccccc4)cnc3c12,3.33,–
O=C(CCNC(=O)c1ccc(Br)cc1)NCC(c1ccco1)N1CCCCC1 (centres undefined),1.69,–
CCOc1cccc(/C=C/c2ccc3ccccc3n2)c1OC(C)=O,–,7.57 µM (active)
CCc1cc2c(cc3c(=O)n(CC(=O)NCCc4ccc(OC)c(OC)c4)ncn32)s1,-4.14,–
Cc1cccc(OCC(=O)Nc2ccc(C(=O)O)cc2NC(=O)COc2cccc(C)c2)c1,0.888,–
CCCCCN1CC(O)=C(c2nc(-c3ccc(Cl)cc3)cs2)C1=N,-2.37,–
O=S(=O)(Nc1ccc2cn[nH]c2c1)c1ccccc1,-3.45,–
O=C1/C(=C/c2cccs2)SC(=S)N1C1CCS(=O)(=O)C1 (centres undefined),-10.5,–
Cc1ccc(S(=O)(=O)NCCNC(C)c2ccc(Br)cc2)cc1 (centres undefined),0.553,–
COc1ccc(CSc2nnnn2-c2ccc(C(=O)O)cc2)cc1,0.195,–
Cc1cc(OC(C)C(=O)Nc2ccc(S(=O)(=O)Nc3onc(C)c3C)cc2)cc(C)c1Cl (centres undefined),-0.156,–
Cc1cc(C(=O)COC(=O)C2CC2)c(C)n1-c1ccc(F)cc1,–,0.169 µM (active)
CCOc1ccc(-c2nnc(-c3ccco3)o2)cc1,–,0.953 µM (active)
COc1ccc(C2CC(=O)Nc3c2c(=O)nc2c(C)cccn32)cc1OC (centres undefined),-2.04,–
COc1ccc(S(=O)(=O)c2c(Nc3cccc(Cl)c3)sc(C(=O)c3ccccc3)c2N)cc1,0.0899,–
Cc1cc(C)cc(NC(c2nnc(-c3cccc(F)c3)o2)c2ccc(F)cc2Cl)c1 (centres undefined),–,inactive
O=C(Cc1nn[nH]n1)NCCC1=CCCCC1,-0.697,–
CCOC(=O)c1c(NC(C)=O)sc2c(O)c(Br)ccc12,2.45,–
COc1cccc(NC(=O)C2CCN(c3cc(C)nc4c(-c5ccc(Cl)cc5)c(C)nn34)CC2)c1,-6.24,–
O=C(Nn1cnc2ccccc2c1=O)c1ccc(F)cc1Cl,–,13.5 µM (active)
COc1ccc(C)cc1NC(=O)C(=O)NCCc1sc(-c2cccc(C)c2)nc1C,1.25,–

SMILES,"activity change, negative = inhibition [%]",Potency
COc1cc(SC)ccc1C(=O)Nc1cc(C)ccn1,–,1.35 µM (active)
Cc1cc(C)c2nc3nc(C)cc(C)c3c(N)c2c1,–,15.1 µM (active)
CC(=O)N(C)c1ccc(NC(=O)Nc2cccc3ccccc23)cc1,–,8.49 µM (active)
COc1ccc(CNC(=O)c2cc3c(=O)[nH]c4ccc(C)cc4c3s2)c(OC)c1,-8.78,–
CC(=O)c1nn(-c2cccc(Br)c2)cc1C(=O)c1cccc2ccccc12,-2.37,–
COc1ccc(S(=O)(=O)NCC(c2ccc(N(C)C)cc2)N2CCCC2)cc1 (centres undefined),-3.23,–
Cc1cc2c(cc3c(SCc4cccc(Cl)c4)nnc(C)n32)o1,-12.8,–
COC(=O)Cn1cnc2scc(-c3ccc(C)c(C)c3)c2c1=O,6.57,–
COc1ccc(-c2nnc3n2CCCCC3)cc1,0.399,–
COCCNC(=S)c1ccc(OC)cc1,-8.55,–
CCn1c(SCC(=O)N/N=C/c2ccncc2)nc2ccccc21,-2.42,–
CCOc1cc(CNC(=O)c2sc3ncnc(N(C)C4CCCCC4)c3c2C)ccc1OC,-12.1,–
O=C(OCC#CCSc1nnc(-c2ccncc2)o1)c1sc2ccccc2c1Cl,-11.9,–
COC(=O)C1=C(C)N(c2ccc(Br)cc2)C(=O)/C1=C\c1ccco1,-2.45,–
Cc1cccc(-n2cnc(C(=O)NNC(=S)Nc3ccccc3)c2)n1,-17.5,–
Cc1ccccc1CCNC(=O)C1CCN(c2nc3ccccc3nc2C(F)(F)F)CC1,-6.81,–
COC(=O)Cc1cc(=O)n(-c2nc3ccccc3s2)[nH]1,–,16.9 µM (active)
O=C(Nc1ccc(N2CCOCC2)cc1)c1ccc(-c2ccccc2[N+](=O)[O-])o1,–,3.38 µM (active)
CSc1ccc(/C=N\NC(=O)CC(=O)NC(C)C)cc1,-5.08,–
COc1cc(C(CC(=O)NCCC(C)C)N2Cc3ccccc3C2=O)cc(OC)c1OC (centres undefined),-0.101,–
COc1ccc(C2=CC(c3ccccc3Cl)n3nc(-c4ccc(Cl)cc4)nc3N2)cc1 (centres undefined),-4.89,–
CCOC(=O)c1cc2c(=O)n3ccccc3nc2n(CCCOC)c1=NC(=O)C(C)Oc1ccccc1 (centres undefined),1.01,–
COc1ccc(CNC(=O)CS(=O)Cc2nc(-c3cccc(C)c3)oc2C)cc1 (centres undefined),-17.5,–

SMILES,"activity change, negative = inhibition [%]",Potency
Cc1nc(Cl)c(C#N)c2c1CCCC2,-0.445,–
CC1=C(c2ccc(Cl)cc2)S(=O)(=O)N=C1N1CCN(c2cc(C)ccc2C)CC1,-4.39,–
Cc1ccccc1NC(=O)Cn1c(=O)n(CCCCC(=O)NCc2ccccc2Cl)c(=O)c2ccccc21,-4.82,–
Cc1cccc(NC(=O)C2CCCN2S(=O)(=O)c2cccc3nsnc23)c1C (centres undefined),-1.86,–
Brc1cccc(-c2nnc3n2CCC3)c1,1.44,–
O=C(c1ccco1)N1CCN(C(=O)c2cc(-c3ccccc3F)no2)CC1,–,13.5 µM (active)
COc1ccc(OC)c(CNC(=O)Cn2nc(C)c3c(C)n(-c4ccc(C)cc4)nc3c2=O)c1,1.75,–
CC(=O)N/C(=C\c1ccc(F)cc1)C(=O)NC(Cc1ccccc1)C(=O)O (centres undefined),0.397,–
CCC(=O)N1CCc2cc(Br)cc(S(=O)(=O)CCC(=O)N3CCN(c4ccc(F)cc4)CC3)c21,4.84,–
CC(C)c1ccc(NC(=O)Cn2c3ncccc3c(=O)n2-c2ccccc2)cc1,-9.91,–
COc1ccc(Cl)cc1NC(=O)c1cccc(N2C(=O)C3CC=CCC3C2=O)c1 (centres undefined),3.07,–
Cn1c(=O)c2c(SCC(=O)NCC3CCCO3)nc(-c3ccccc3F)nc2n(C)c1=O (centres undefined),4.37,–
O=C1/C(=C/c2coc3ccc(O)cc3c2=O)SC(=S)N1c1ccccc1,-7.68,–
CCOc1ccc(C(C)NC(=O)CN2C(=O)NC3(CCCCC3)C2=O)cc1OCC (centres undefined),-1.45,–
CCOc1ncccc1C(=O)Nc1ccc(S(=O)(=O)Nc2nc(C)cc(C)n2)cc1,7.38,–
CC1CCN(S(=O)(=O)c2ccc3c(ccn3CCC(=O)NCc3ccc(N(C)C)cc3)c2)CC1,-2.72,–
CCOc1ccc(S(=O)(=O)Nc2nc3cc(OC)ccc3s2)cc1,2.11,–
CC1=C(C(=O)OCC(C)C)C(c2ccc(OCc3ccccc3)cc2)N2C(=O)CCSC2=N1 (centres undefined),-7.41,–
Cc1ccc(OCC(=O)Nn2cnc3ccccc32)cc1,5.06,–
CCOc1ccc(N/C=C/C(=O)c2cc(OC)c(OC)c(OC)c2)cc1,–,13.5 µM (active)
Cc1cccc(N2CCN(C(=O)c3oc(=O)c4ccccc4c3-c3ccccc3)CC2)c1C,-0.455,–
Cc1nc2ccccn2c(=O)c1NC(=O)c1cccs1,-0.785,–
CSc1ccccc1NC(=O)c1cnc2sc(C)cn2c1=O,–,5.36 µM (active)

SMILES,"activity change, negative = inhibition [%]",Potency
Nc1cccc(CCc2nc3ccccc3[nH]2)c1,-21.6,–
CCS(=O)(=O)C1=NSC2=NC(=O)/C(=C\c3ccc(OS(=O)(=O)c4ccccc4)cc3)C(=N)N21,-9.36,–
COc1cccc(NC(=O)Nc2ccc3c(c2)N(C)C(=O)c2ccccc2S3)c1,1.22,–
Cc1cc(-c2n[nH]c(=S)n2-c2ccc(C)c(C)c2)no1,-1.9,–
CCOc1ccc(N2CC(C)Cn3c2nc2c3c(=O)n(Cc3c(F)cccc3Cl)c(=O)n2C)cc1 (centres undefined),-2.6,–
c1csc(-c2nnc(COc3ncnc4sccc34)o2)c1,4,–
COc1cc(/C=C2/C(=O)ON=C2C)ccc1OCc1ccccc1F,–,6.75 µM (active)
O=C(Cn1nc(C(F)(F)F)c2c1CCCC2)Nc1ccc(Cl)cc1,-4.17,–
C=CCN(CC=C)S(=O)(=O)c1ccc(C(=O)Nc2sc3c(c2C(N)=O)CCCCC3)cc1,-4.48,–
COc1ccc2[nH]c(C(=O)N3CCN(C)CC3)c(C)c2c1,-4.15,–
COC(=O)C1=C(C(=O)c2ccc(C)cc2)C(c2ccccc2)n2nnnc2N1 (centres undefined),-5.96,–
N#CCC(=O)NC1CCC(CC2CCC(NC(=O)CC#N)CC2)CC1 (centres undefined),0.975,–
COc1ccc(S(=O)(=O)NCC2CCCN(C(=O)c3occc3C)C2)cc1 (centres undefined),-1.96,–
CC(=O)Oc1cccc(C(=O)Nc2ccccc2NC(=O)c2cccc(OC(C)=O)c2)c1,-0.563,–
Cc1cccc(-n2ccnc2SCC(=O)Nc2cccc3ccccc23)c1C,-4.45,–
O=C(Cc1ccccc1)Nc1cccc(C(=O)N/N=C/c2ccco2)c1,-27.1,–
COC(=O)CC1=NN(c2nc(C)cc(C)n2)C(=O)C1,-2.4,–
CCS(=O)(=O)N1CCC(n2c(C)nc3cccnc32)CC1,0.647,–
COC(=O)[C@H](C)NC(=O)Nc1ccc(OC(F)(F)F)cc1,0.295,–
O=C(Nc1nncs1)c1cccc(S(=O)(=O)N2CCCCC2)c1,-1.04,–
CC1=C(C(=O)Nc2ccccc2)C(c2cccs2)C(C#N)=C(SCC#N)N1 (centres undefined),3.23,–
O=C(COC(=O)c1ccccc1Br)Nc1nnc(-c2ccccc2)o1,-7.96,–
